# Sfp inh – inhibitors of Bacillus subtilis Sfp phosphopantetheinyl transferase; Q9F4F7; Biochemical Sfp PPTase activity, qHTS; Potency, µM, for the others: largest response in the series, negative = inhibition, actives largely listed as inhibitors; 310,000 compounds, 3.5% hits;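 note: the enzyme is Sfp with the accession as filed and its product quenches rhodamine fluorescence; 0% = enzyme reaction without inhibitor and -100% = no enzyme wells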
#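 With Hepes-Na pH 7.6 buffer containing 10 mM MgCl2, Sfp (15 nM) modified BHQ-2-YbbR (12.5 uM) using rhodamine-CoA (5 uM). Two reads 30 minutes apart at 525/598 nm yielded each well's rate.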
# JMJD2A Tudor inh – JMJD2A Tudor domain (human) inhibition | AlphaScreen JMJD2A-Tudor / H3K4me3 peptide binding | AID 504339 | O75164 | Potency, µM (doses to about 114 µM), inactives show top-dose activity change, negative = inhibition, hits mostly inhibitors | 390,000 compounds, 4.4% hits; note: % is set by controls: 0 for no effect and ±100 for the full control effect; nearly all actives have a fitted effect of over 50% in size
# BAZ2B block – inhibitors of human BAZ2B bromodomain; AlphaScreen BAZ2B-H3K14Ac peptide displacement; AID 504333; 360,000 compounds, 4.4% hits; Potency, µM (series often up to 114 µM), without a hit: top-dose activity change, negative = inhibition, hits mostly inhibitors; note: % is set by controls: 0 for no effect and ±100 for the full control effect; nearly all actives have a fitted effect of over 60% in size
#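 AlphaScreen displacement: compounds (up to 110uM) incubated 30 min at room temperature with a preformed 50 nM BAZ2B/50 nM biotinylated H3K14Ac peptide complex in PBS pH 7.4 with Tween-20. Donor and acceptor beads at 10 ug/mL final added, 20 min light-protected before reading.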
# G9a inh – G9a (human) methyltransferase inhibition | AID 504332 | Q96KQ7 | 350,000 compounds, 8.8% hits | G9a H3K9 monomethylation, AlphaScreen, 2 h | Potency, µM (titrated, usually from 102 µM), for inactives: at the top dose activity, negative = inhibition, usual class: inhibitors; note: % is set by controls: 0 for no effect and ±100 for the full control effect; nearly all actives have a fitted effect of over 75% in size
#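 Methyltransferase reactions run at room temperature for 2 h (20 nM enzyme, 500 nM biotin-H3K9 peptide, 20 uM SAM) after a 15 min compound preincubation; product detected by AlphaScreen beads and anti-H3K9me1 antibody.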
# TDP1 inh – blocks human tyrosyl-DNA phosphodiesterase 1; Q9NUW8; recombinant TDP1, AlphaScreen DNA substrate cleavage; Potency, µM (titrated, usually from 130 µM), without a hit: top-dose activity change, negative = inhibition, hits mostly inhibitors; 350,000 compounds, 0.28% hits; note: % is set by controls: 0 for no effect and ±100 for the full control effect; nearly all actives have a fitted effect of over 40% in size
# Target sequence (Q9NUW8 whole entry, looked up): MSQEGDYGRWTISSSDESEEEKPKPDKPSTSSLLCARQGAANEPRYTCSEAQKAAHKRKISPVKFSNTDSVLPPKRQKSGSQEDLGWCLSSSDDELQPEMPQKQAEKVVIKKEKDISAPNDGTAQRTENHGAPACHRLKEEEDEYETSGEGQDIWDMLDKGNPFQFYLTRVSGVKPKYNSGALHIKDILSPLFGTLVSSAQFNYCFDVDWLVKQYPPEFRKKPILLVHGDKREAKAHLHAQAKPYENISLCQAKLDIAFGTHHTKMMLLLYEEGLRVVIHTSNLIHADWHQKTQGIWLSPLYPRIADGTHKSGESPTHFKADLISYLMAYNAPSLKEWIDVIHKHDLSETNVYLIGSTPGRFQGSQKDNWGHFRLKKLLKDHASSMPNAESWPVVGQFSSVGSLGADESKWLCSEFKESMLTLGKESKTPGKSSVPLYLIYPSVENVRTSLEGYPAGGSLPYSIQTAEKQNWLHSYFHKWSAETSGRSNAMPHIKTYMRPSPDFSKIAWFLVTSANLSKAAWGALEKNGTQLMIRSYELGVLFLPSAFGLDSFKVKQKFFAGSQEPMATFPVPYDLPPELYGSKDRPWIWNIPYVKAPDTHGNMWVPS
#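 Steps: enzyme plus compound, 15 min RT; add biotin/phosphotyrosine-FITC oligonucleotide (15 nM final), react 5 min; add donor/acceptor beads (10 ug/ml final), 10 min; read AlphaScreen. Tdp1 at 1 nM final.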
# HP1b chromo inh – HP1-beta chromodomain-methylated histone interaction inhibition; Potency, µM (series often up to 114 µM), for the others: at the highest dose activity change, negative = inhibition, most hits filed as inhibitors; P83916; AlphaScreen HP1-beta / biotin-H3K9me3 peptide binding; AID 540317; 390,000 compounds, 0.56% hits; note: nearly all actives have a fitted effect of over 70% in size
#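 AlphaScreen: HP1-beta (50 nM) preformed 30 min with biotin-H3(1-18)K9me3 peptide (50 nM) in PBS pH 7.4, 0.01% Tween-20. Compound added for 30 min at RT, then streptavidin donor/nickel chelate acceptor beads (10 ug/mL) for 30 min.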
# Numbers without * were called inactive; ? = inconclusive; / = not tested or not shown; [ ] = another dose, or the depositor's remark. Hits are enriched below; roughly 12% of the tested compounds scored in any of these assays. Calls come from the whole dose curve; as a rule, active = well fitted curve in the direction sought with a large enough effect; inconclusive = small, poorly fitted or top-dose-only effect, or another doubt; inactive = no such curve, though single readings can be large; an effect the other way counts as inactive or inconclusive. Potency is the fitted concentration of half-maximal effect.
SMILES,Sfp inh,JMJD2A Tudor inh,BAZ2B block,G9a inh,TDP1 inh,HP1b chromo inh
COc1ccccc1N1CC=C(c2cccc([N+](=O)[O-])c2)NC1=O,-11%,-14%,-20%,40µM*,1%,35%
CCN(CC(=O)Nc1ccc(S(=O)(=O)N2CCCC2)cc1)Cc1ccccc1,/,-6%,5%,45µM*,6%,28%
COC(=O)Cn1c(N)[n+](Cc2ccccc2)c2ccccc21,/,-23%,15%,-11%[2.33 µM],0%,42%
O=C(NCCN1CCOCC1)c1ccc2c(c1)N(Cc1c(F)cccc1Cl)C(=O)c1ccccc1S2,-6%,-32%,-31%,?,6%,-2%
Cc1ccccc1-n1nc2c(c1NC(=O)c1ccco1)CS(=O)(=O)C2,1%,-1%,-5%,6%,1%,59%
CC(C)c1ccc(N(CC(=O)NC2CCCC2)C(=O)CCC(=O)Nc2ccccn2)cc1,10%,50µM*,2%,18%,8%,8%
Cc1nn(C)cc1S(=O)(=O)N1CCN(c2ccccc2F)CC1,6%,-9%,2%,3%,1%,50%
CCCC(NC(=O)Cc1c(C)c2cc3c(C)c(C)oc3c(C)c2oc1=O)C(=O)N[C@@H](Cc1ccccc1)C(=O)O (stereo not given in full),-17%,56µM*,50µM*,-133%[12.7 µM],/,?
COc1ccc2c(c1)-c1c(sn(-c3ccccc3)c1=S)C(C)(C)N2,-5%,40µM*,8.9µM*,28µM*,13%,?
Oc1csc(Cc2nc(-c3ccc4ccccc4c3)cs2)n1,-9%,-18%,-9%,39%[12.7 µM],8%,5%
CC(C)c1ccc(NC(=O)Cn2c(=O)n(CCc3ccccc3)c(=O)c3ccccc32)cc1,/,-12%,-1%,5%[59 µM],2%,29%
COCCNC(=S)N(CCc1c(C)[nH]c2ccc(F)cc12)Cc1ccc(C)cc1,13%,?,?,-3%,/,12%
Cc1cc(NC(=O)C2CC2)ncc1NC(=O)c1ccccn1,?,-27%,79µM*,?,-6%,-10%
COc1cccc(OC)c1OCC(C)CNCC1CCCO1 (stereo not given),-19%,3.5µM*,?,?,-11%,71µM*
CN1CCN(C(=O)c2ccc(Cl)c(S(=O)(=O)N3CCCCC3)c2)CC1,0%,-10%,-1%,?,-5%,40%
Cc1nc2cc(-c3ccccc3)nn2c(C)c1CCC(=O)NCc1ccco1,?,-21%,-37%,?,-4%,18%
Cc1ccc(NC(=O)CSc2nnc(-c3ccco3)o2)cc1,10%,1%,-9%,5%[59 µM],5%,30%
O=C(OCC(=O)N1CCc2ccccc2C1)c1ccc(F)cc1Cl,/,6%,/,/,1%,29%
Oc1c(C(c2ccco2)N2CCN(C(c3ccccc3)c3ccccc3)CC2)sc2ncnn12 (stereo not given),50µM*,?,?,18µM*,10%,-4%
CCOC(=O)CSC1=C(C#N)C(c2ccc(Cl)cc2)CC(=O)N1 (stereo not given),-2%,-17%,2%,79µM*,-1%,26%
COc1ccc(/C=N/NC(=O)c2ccc(COCC(F)(F)C(F)F)cc2)cc1,-5%,-18%,-33%,16%[59 µM],3%,29%
CCOC(=O)c1ccc(NC(=O)CN2CCN(CCN=CC3=C(O)CC(C)(C)CC3=O)CC2)cc1,12%,-2%,15%,-2%[59 µM],-2%,20%
CNCCCCOc1ccc(C(C)(C)C)cc1Cl,-7%,5.6µM*,?,14µM*,-3%,?
Cc1ccccc1C(=O)Nc1ccnn1C1CCN(C(C)Cc2ccccc2F)CC1 (stereo not given),12%,-25%,-4%,14%,2%,11%
O=C(OC1Cc2c(O)cc(O)cc2OC1c1cc(O)c(O)c(O)c1-c1c(C2Oc3cc(O)cc(O)c3CC2OC(=O)c2cc(O)c(O)c(O)c2)cc(O)c(O)c1O)c1cc(O)c(O)c(O)c1 (stereo not given),45µM*,/,/,/,/,/
SMILES,Sfp inh,JMJD2A Tudor inh,BAZ2B block,G9a inh,TDP1 inh,HP1b chromo inh
CCN(CC(=O)NCc1cccs1)C(=O)Cc1ccc(Cl)c(Cl)c1,/,-12%,/,/,0%,6%[57 µM]
CCc1cc2c(cc3c(=O)n(CC(=O)N4CCCCC4)ncn32)s1,/,-2%,27%,22%[59 µM],2%,58%
COc1ccc(Cn2c(=O)cc(N)n(-c3ccccc3C)c2=O)cc1,11%,-12%,2%,23%,0%,16%
COc1cc2ncnc(N[C@H](C)c3ccccc3)c2cc1OC,0%,-9%,-4%,-32%,/,35%
COc1ccc(O)c(C(=O)c2cnc3nc4ccccc4n3c2)c1,-5%,-34%,-7%,32µM*,3%,21%
Cn1c(COc2nnc(-c3ccc(Cl)cc3)c3ccccc23)nc2ccccc21,15%,-6%,-37%,?,-8%,26%
COc1ccc(-c2noc(COc3ccc4c(c3)OCO4)n2)cc1,10µM*,-13%,9%,17%[59 µM],2%,30%
CCOc1cc2c(cc1OCC)C(c1ccc(C(=O)O)cc1)NCC2 (stereo not given),20%,-12%,-1%,?,/,54%
Cc1[nH]c2ccccc2c1C(c1ccccn1)N1CCC(C(N)=O)CC1 (stereo not given),63µM*,?,/,1.6µM*,8%,-34%
COCCCN(C(=S)Nc1c(C)cc(C)cc1C)C(C)c1ccccn1 (stereo not given),22µM*,-7%,-25%,40µM*,-1%,6%
CCOc1ccc(NC(=O)CC2C(=O)N(C)C(=S)N2Cc2ccco2)cc1 (stereo not given),2%,1%,-9%,-18%[59 µM],1%,16%
C/C=C/c1ccc(OCCCCOc2ccc(OC)cc2)c(OC)c1,?,22%,43%,75%[59 µM],3%,28%
O=C(N/N=C/c1cc2c(cc1Br)OCO2)c1c[nH]c2ccccc12,11%,-23%,-28%,-22%,5%,24%
CCCCNC(=O)CCn1nc(-c2ccc(C)cc2)c2ccccc2c1=O,-9%,6%,-20%,12%,/,29%
O=S(=O)(c1ccc2c(c1)OCCO2)N1CCN(S(=O)(=O)c2ccc3nc(Cl)c(Cl)nc3c2)CC1,/,-6%,/,/,-14%,/
O=C(O)c1ccccc1Nc1ccc([N+](=O)[O-])cc1,17%,-9%,-30%,?,2%,41%
O=C(CCc1ccccc1)Nc1nccs1,4%,2%,5%,-4%[0.501 µM],/,38%
COc1ccc2c(c1)c(=O)oc1cc(OCC(=O)N3CCc4ccccc4C3)ccc12,?,56µM*,40µM*,3.2µM*,13µM*,1%
COc1ccccc1NS(=O)(=O)c1ccc(N/N=C/c2ccccc2OCC(=O)O)c([N+](=O)[O-])c1,-14%,56µM*,40µM*,20µM*,3%,?
CS(=O)(=O)N(CC(=O)NCc1ccccn1)Cc1ccc(Cl)cc1,2%,11µM*,?,?,0%,29%
CN1CCN(/N=C/c2nc(-c3ccccc3Cl)n3ccccc23)CC1,14%,-31%,-9%,28µM*,-3%,-11%
